{
  "source": "PubChem BioAssay (NCATS)",
  "key": {"[1]": {"biological_target": "Voltage-gated inwardly rectifying potassium channel KCNH2 (Homo sapiens) (UniProt Q12809)", "sequence (Q12809 whole entry, looked up)": "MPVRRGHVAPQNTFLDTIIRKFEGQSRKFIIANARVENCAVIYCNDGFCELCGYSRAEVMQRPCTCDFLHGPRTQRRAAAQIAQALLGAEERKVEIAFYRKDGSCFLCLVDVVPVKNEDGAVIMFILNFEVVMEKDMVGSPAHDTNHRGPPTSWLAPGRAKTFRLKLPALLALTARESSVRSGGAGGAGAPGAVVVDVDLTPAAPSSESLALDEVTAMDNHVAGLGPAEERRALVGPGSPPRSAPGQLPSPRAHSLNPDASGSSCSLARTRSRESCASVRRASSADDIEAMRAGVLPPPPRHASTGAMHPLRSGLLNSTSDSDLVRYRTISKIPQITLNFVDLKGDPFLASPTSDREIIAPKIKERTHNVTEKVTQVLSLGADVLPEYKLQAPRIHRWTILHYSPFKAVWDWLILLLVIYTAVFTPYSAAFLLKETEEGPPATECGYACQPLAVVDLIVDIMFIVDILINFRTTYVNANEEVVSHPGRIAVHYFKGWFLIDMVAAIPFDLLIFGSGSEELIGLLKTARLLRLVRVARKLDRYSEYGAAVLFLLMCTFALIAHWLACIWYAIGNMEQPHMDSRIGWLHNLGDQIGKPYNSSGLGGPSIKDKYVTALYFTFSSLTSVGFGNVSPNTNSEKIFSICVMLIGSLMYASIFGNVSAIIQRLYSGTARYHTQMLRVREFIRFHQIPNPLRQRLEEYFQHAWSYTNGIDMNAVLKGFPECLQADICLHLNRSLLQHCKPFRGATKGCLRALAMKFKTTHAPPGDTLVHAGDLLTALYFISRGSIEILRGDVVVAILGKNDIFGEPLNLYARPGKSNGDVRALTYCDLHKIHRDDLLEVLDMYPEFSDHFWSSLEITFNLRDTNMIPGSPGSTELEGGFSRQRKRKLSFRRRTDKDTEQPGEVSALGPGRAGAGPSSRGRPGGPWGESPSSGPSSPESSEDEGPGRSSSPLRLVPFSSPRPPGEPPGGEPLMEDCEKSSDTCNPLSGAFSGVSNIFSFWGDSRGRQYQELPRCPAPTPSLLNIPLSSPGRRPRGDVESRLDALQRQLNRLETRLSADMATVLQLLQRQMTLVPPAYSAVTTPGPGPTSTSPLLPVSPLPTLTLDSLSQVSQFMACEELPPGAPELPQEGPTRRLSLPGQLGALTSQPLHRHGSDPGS", "experiment": "qHTS Assay for Small Molecule Inhibitors of the Human hERG Channel Activity (AID 588834);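 note: U2OS cells transduced with hERG by BacMam; top concentration of the series differs between compounds; lower thallium flux fluorescence means stronger hERG block; nearly all actives have a fitted effect of over 50% in size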", "procedure,_shortened": "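Cells were infected with hERG-BacMam virus for 4 hrs at room temperature, grown overnight, then seeded at 2000/well. After dye loading and roughly 10 min compound treatment, thallium influx was triggered and fluorescence recorded.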"}, "[2]": {"biological_target": "Luciferin 4-monooxygenase (Photinus pyralis) (UniProt P08659)", "sequence (P08659 whole entry, looked up)": "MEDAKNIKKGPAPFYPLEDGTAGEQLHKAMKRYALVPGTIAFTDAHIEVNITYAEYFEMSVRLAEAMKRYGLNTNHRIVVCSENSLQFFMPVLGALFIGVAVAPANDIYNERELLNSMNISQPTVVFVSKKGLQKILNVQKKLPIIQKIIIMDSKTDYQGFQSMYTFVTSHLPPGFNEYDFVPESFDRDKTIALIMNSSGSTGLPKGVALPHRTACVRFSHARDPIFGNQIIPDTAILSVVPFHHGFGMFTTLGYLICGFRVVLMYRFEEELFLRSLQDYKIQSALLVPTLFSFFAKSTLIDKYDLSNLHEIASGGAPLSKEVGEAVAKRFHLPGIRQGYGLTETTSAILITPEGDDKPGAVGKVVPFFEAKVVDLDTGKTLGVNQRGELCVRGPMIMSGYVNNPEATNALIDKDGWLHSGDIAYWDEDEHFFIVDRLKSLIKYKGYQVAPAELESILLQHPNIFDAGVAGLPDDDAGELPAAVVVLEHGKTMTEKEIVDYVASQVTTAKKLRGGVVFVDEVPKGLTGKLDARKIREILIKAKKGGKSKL", "experiment": "Biochemical firefly luciferase enzyme assay for NPC (AID 624030); note: series mostly up to about 59 µM; nearly all actives have a fitted effect of over 70% in size", "procedure,_shortened": "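Counter-screen for direct inhibition of the luciferase enzyme by approved-drug library compounds, run at 10 nM enzyme in 50 mM Tris acetate (final). Luminescence was read within 5 min of enzyme-buffer addition and normalized to PTC124 versus DMSO (0%).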"}, "[3]": {"experiment": "qHTS assay for small molecule activators of the p53 signaling pathway (AID 651743; active = well fitted activation curve with a large enough effect in the signal ratio, not every such curve was filed as active; the % refers to the signal ratio; note: series mostly up to about 92 µM)", "settings": "HCT-116 p53RE-bla, beta-lactamase FRET ratio, 16 h; hits give high values", "procedure,_shortened": "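Agonist-mode quantitative HTS in HCT-116 cells carrying a p53-response-element beta-lactamase reporter; 16 h compound treatment at 37 C, then FRET substrate loading for 2 h at room temperature and fluorescence read.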"}, "[4]": {"experiment": "qHTS assay for small molecule activators of the nuclear factor-kappa B (NF-kB) signaling pathway (AID 651749; active = well fitted activation curve with a large enough effect in the signal ratio; the % refers to the signal ratio; note: series mostly up to about 77 µM)", "settings": "NF-kB-bla ME-180 cells, beta-lactamase FRET ratio, 16 h; hits give high values", "procedure,_shortened": "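Human ME-180 cervical cells with an NF-kB-bla construct; compounds added via 23 nL pin transfer, DMSO as vehicle; incubation 16 hr. Reporter activity measured by FRET disruption.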"}, "[5]": {"biological_target": "Tumor necrosis factor (Homo sapiens) (UniProt P01375)", "sequence (P01375 whole entry, looked up)": "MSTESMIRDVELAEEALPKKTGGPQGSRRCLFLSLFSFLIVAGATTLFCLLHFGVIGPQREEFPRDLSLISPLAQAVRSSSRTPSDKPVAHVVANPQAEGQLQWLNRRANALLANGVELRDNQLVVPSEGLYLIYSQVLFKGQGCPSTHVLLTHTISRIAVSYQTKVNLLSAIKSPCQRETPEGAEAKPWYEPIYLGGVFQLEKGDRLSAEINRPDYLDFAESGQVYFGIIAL", "experiment": "qHTS assay to identify small molecules that stimulate Tumor Necrosis Factor-alpha (TNF-alpha) secretion (AID 651757; active = well fitted curve in the direction sought with a large enough effect in the signal ratio; the % refers to the signal ratio)", "procedure,_shortened": "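Secreted TNF-alpha quantified by TR-FRET sandwich of two labeled anti-TNF-alpha antibodies, incubated 3 hr at room temperature. Preceded by 17 hr, 37 C compound treatment of THP-1 cells at 3000 cells/well.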"}, "[6]": {"experiment": "qHTS assay to identify small molecules that stimulate interleukin-8 (IL-8) secretion (AID 651758; active = well fitted activation curve with a large enough effect in the signal ratio; the % refers to the signal ratio)", "procedure,_shortened": "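Quantitative HTS in THP-1 monocytic cells at 2000 cells per well, with 16 hrs compound incubation at 37 C. IL-8 in the medium was then quantified by HTRF immunoassay, read after 1-3 hrs at room temperature.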"}, "[7]": {"experiment": "qHTS assay for environmental chemicals that activate the Aryl hydrocarbon Receptor (AhR) signaling pathway (AID 651777); note: nearly all actives have a fitted effect of over 15% in size", "settings": "1A2-DRE human hepatoma cells, luciferase, 24 h; hits give high values", "procedure,_shortened": "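Quantitative HTS in stably transfected human liver-derived cells whose luciferase gene sits downstream of the CYP1A2 promoter and dioxin response element. After 24 hr exposure at 37 C, One-Glo luminescence was measured.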"}, "[8]": {"biological_target": "Peroxisome proliferator-activated receptor alpha (Homo sapiens) (UniProt Q07869)", "sequence (Q07869 whole entry, looked up)": "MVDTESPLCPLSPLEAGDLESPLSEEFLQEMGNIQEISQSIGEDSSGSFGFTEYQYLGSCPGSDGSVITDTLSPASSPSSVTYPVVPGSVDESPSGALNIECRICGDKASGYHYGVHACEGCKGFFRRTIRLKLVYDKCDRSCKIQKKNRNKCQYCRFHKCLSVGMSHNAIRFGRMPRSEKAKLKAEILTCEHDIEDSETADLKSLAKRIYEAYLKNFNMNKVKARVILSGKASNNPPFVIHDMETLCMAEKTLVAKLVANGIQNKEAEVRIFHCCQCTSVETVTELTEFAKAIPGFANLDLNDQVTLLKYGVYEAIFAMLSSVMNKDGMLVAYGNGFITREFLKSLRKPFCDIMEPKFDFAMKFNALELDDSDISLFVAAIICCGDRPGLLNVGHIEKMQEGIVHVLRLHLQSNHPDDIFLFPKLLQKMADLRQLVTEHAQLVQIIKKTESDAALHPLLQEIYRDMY", "experiment": "qHTS assay for small molecule agonists of the peroxisome proliferator-activated receptor alpha (PPARalpha) signaling pathway (AID 651778)", "settings": "PathHunter PPARalpha complementation, chemiluminescence, 6 h; max response: hits give high values", "procedure,_shortened": "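Cells plated at 2,000/well and held overnight at 37 C, 5% CO2, then compound added by pin tool for 6 hr; after PathHunter detection reagent and 60 min at room temperature, chemiluminescence from enzyme complementation was read.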"}, "[9]": {"biological_target": "Nuclear receptor ROR-gamma (Homo sapiens) (UniProt P51449)", "sequence (P51449 whole entry, looked up)": "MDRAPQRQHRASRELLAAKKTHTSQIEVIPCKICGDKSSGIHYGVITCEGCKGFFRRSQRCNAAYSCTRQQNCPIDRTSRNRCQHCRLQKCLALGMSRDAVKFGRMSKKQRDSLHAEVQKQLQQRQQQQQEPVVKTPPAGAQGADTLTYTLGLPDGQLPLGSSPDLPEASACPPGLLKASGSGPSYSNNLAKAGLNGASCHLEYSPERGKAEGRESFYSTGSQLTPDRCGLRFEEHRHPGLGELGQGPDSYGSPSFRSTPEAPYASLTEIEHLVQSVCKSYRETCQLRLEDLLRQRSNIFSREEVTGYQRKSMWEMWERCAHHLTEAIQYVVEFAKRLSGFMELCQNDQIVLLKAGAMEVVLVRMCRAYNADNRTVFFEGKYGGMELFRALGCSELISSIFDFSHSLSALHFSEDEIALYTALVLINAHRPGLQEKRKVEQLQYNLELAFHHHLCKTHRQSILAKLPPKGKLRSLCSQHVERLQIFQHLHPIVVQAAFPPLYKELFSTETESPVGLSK", "experiment": "qHTS assay for small molecule antagonists of the retinoid-related orphan receptor gamma (ROR-gamma) signaling pathway (AID 651802);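 note: CHO cells with doxycycline-induced ROR-gamma expression; series mostly up to about 92 µM; nearly all actives have a fitted effect of over 60% in size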", "procedure,_shortened": "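Luminescence (One-Glo, 30 min RT) measured 16 h after compound addition and doxycycline induction at 37C. Reporter: RORE-luciferase under TET-inducible ROR-gamma in CHO cells.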"}, "[10]": {"experiment": "S16 Schwann cell viability assay (CellTiter-Glo assay) (AID 624031); note: nearly all actives have a fitted effect of over 70% in size; note: potency is the fitted concentration of half-maximal effect", "procedure,_shortened": "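Counter-screen for cytotoxicity: parental S16 rat Schwann cells lacking the PMP22 reporters, treated 24 h with compound, viability from cellular ATP by CellTiter-Glo luminescence, normalized to DMSO (0%) and no-cell wells.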"}, "[11]": {"experiment": "S16 Schwann cell PMP22 intronic element firefly luciferase assay (AID 624032); note: nearly all actives have a fitted effect of over 30% in size; note: potency is the fitted concentration of half-maximal effect", "procedure,_shortened": "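Rat S16 Schwann cells stably carrying a PMP22 intronic element-driven Fluc reporter were seeded overnight, then exposed to compounds for 24 h at 37 °C. Luminescence was normalized to PTC124 (positive control) and DMSO (0% activity).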"}, "[12]": {"experiment": "S16 Schwann cell PMP22 intronic element beta-lactamase assay (AID 624044; calls by dose curve; note: nearly all actives have a fitted effect of over 15% in size)", "procedure,_shortened": "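Beta-lactamase reporter under a PMP22 intronic regulatory element in stable S16 rat Schwann cells; 24 h compound exposure. 460 nm blue signal normalized between DMSO (0%) and potassium clavulanate, with 535 nm FRET tracking viability; curves classed by r2 and response.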"}, "[13]": {"biological_target": "Glutaminase kidney isoform, mitochondrial (Homo sapiens) (UniProt O94925)", "sequence (O94925 whole entry, looked up, canonical isoform)": "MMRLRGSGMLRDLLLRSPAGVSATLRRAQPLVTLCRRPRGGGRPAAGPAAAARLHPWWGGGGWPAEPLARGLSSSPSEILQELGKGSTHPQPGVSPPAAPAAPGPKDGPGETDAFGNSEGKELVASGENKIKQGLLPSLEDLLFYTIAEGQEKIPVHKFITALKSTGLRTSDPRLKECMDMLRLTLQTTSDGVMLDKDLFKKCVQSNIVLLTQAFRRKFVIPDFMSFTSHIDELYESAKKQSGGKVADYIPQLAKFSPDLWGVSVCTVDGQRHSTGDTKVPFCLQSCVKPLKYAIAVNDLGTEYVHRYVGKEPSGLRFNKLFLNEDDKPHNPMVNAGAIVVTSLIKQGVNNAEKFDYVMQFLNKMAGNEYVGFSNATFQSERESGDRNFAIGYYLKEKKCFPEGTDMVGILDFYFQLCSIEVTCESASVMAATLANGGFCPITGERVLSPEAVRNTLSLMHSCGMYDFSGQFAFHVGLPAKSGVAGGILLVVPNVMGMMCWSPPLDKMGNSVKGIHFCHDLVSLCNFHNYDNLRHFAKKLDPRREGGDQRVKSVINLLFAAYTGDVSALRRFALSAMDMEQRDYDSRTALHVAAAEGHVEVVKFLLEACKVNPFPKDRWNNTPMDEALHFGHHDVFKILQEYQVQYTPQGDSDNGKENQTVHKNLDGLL", "experiment": "qHTS for Inhibitors of Glutaminase (GLS): LOPAC Validation (AID 624146);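 note: glutamate product detected by oxidase and peroxidase coupled Amplex red fluorescence gain; series mostly up to about 46 µM; nearly all actives have a fitted effect of over 60% in size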", "procedure,_shortened": "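Coupled fluorescence readout: glutamate oxidase/HRP/Amplex Red detect glutamate formed by hKGA from L-glutamine (1 mM solution added). Buffer 45 mM KH2PO4 pH 8.2, 0.02% Tween-20; reads at t0 and 30 min RT.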"}, "[14]": {"biological_target": "Glucagon-like peptide 1 receptor (Homo sapiens) (UniProt P43220)", "sequence (P43220 whole entry, looked up)": "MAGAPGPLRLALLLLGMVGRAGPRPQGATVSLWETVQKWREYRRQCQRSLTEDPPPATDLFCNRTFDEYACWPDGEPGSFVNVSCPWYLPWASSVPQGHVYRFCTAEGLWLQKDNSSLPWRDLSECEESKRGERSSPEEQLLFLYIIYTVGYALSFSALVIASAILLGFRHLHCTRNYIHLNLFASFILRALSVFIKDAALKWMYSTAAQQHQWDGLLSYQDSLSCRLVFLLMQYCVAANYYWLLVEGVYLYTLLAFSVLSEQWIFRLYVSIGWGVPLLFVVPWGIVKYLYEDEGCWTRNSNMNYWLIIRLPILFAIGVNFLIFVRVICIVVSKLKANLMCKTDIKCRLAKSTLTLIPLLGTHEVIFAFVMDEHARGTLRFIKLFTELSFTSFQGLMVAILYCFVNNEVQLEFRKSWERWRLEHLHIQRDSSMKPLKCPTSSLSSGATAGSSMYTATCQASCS", "experiment": "qHTS of GLP-1 Receptor Agonists: LOPAC Validation (AID 624148);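 note: higher luminescence signal means agonism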", "procedure,_shortened": "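HEK293 cells stably co-expressing a cAMP-responsive luciferase reporter and a hypersensitive GLP-1R were plated 12 h at 37 °C and exposed to compounds for 4-6 hr at 37 °C, 5% CO2. Luminescence was read 12 min after adding detection reagent.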"}, "[15]": {"experiment": "qHTS of Nrf2 Activators: LOPAC Validation (AID 624149)", "procedure,_shortened": "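Luciferase signal from ARE activation, read with Steady-Glo after 30 min at room temperature. Compounds were pin-transferred onto AREc32_Fluc cells (1000/well, OPTI-MEM/5% FBS, seeded overnight) and left 24 hr at 37 deg C.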"}, "[16]": {"experiment": "HTS Assay for Allosteric Antagonists of the Human D2 Dopamine Receptor: Hit Validation in HTRF (AID 624455)", "procedure,_shortened": "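Inhibition of the D1-mediated response was measured by HTRF. Cells used were a line stably expressing the D1 dopamine receptor.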"}},
  "note": "Where “and” joins values, the source holds several entries; their conditions need not be identical. Equal values may be shown once. Values without a mark were called inactive. Results filed as inconclusive are left out. Where a call stands in place of a potency, no number is given. Calls of active or inactive are those of the source. Unless noted, calls come from the whole dose curve; as a rule, active = well fitted curve in the direction sought with a large enough effect; inconclusive = small, poorly fitted or top-dose-only effect, or another doubt; inactive = no such curve, though single readings can be large; an effect the other way counts as inactive or inconclusive. Where a SMILES comes first, the peptide text is derived from it. Bridges are numbered along the chain shown (N, C = ends). [ ]: non-standard residue; d: D form. Orn = NCCC[C@H](N)C(=O)O; Mpa = O=C(O)CCS",
  "data": [
    {"smiles": "C=Cc1ccccc1", "values": [
      {"measurement": "outcome", "setting": "[1]", "value": "inactive"},
      {"measurement": "Potency", "setting": "[2]", "value": "inactive"},
      {"measurement": "activation", "setting": "[3]", "value": "-0.864% and -2.45%"},
      {"measurement": "activation", "setting": "[4]", "value": "-0.47% and -1.21%"},
      {"measurement": "outcome", "setting": "[5]", "value": "inactive"},
      {"measurement": "outcome", "setting": "[6]", "value": "inactive"},
      {"measurement": "activation", "setting": "[7]", "value": "0.041% and 1.82%"},
      {"measurement": "max response", "setting": "[8]", "value": "-2.11% and 2.32%"},
      {"measurement": "outcome", "setting": "[9]", "value": "inactive"}
    ]},
    {"smiles": "NCCCC(=O)O", "values": [
      {"measurement": "outcome", "setting": "[1]", "value": "inactive"},
      {"measurement": "Potency", "setting": "[2]", "value": "inactive"},
      {"measurement": "Potency", "setting": "[10]", "value": "inactive"},
      {"measurement": "Potency", "setting": "[11]", "value": "inactive"},
      {"measurement": "outcome", "setting": "[12]", "value": "inactive"},
      {"measurement": "outcome", "setting": "[13]", "value": "inactive"},
      {"measurement": "outcome", "setting": "[14]", "value": "inactive"},
      {"measurement": "outcome", "setting": "[15]", "value": "inactive"},
      {"measurement": "outcome", "setting": "[16]", "value": "inactive"}
    ]},
    {"smiles": "O=P(O)(O)OC(CO)CO", "values": [
      {"measurement": "Potency", "setting": "[2]", "value": "inactive"}
    ]},
    {"smiles": "CN1CCN(C2=Nc3ccccc3Cc3ccccc32)CC1", "values": [
      {"measurement": "Potency", "setting": "[2]", "value": "inactive"}
    ]},
    {"smiles": "Cc1cc(-n2c(=O)[nH]c(=O)n(C)c2=O)ccc1Oc1ccc(S(=O)(=O)C(F)(F)F)cc1", "values": [
      {"measurement": "Potency", "setting": "[2]", "value": "inactive"}
    ]},
    {"smiles": "CN(C)CCOc1ccccc1Cc1ccccc1", "note": "(tested in a mixture with another compound)", "values": [
      {"measurement": "Potency", "setting": "[2]", "value": "inactive"}
    ]},
    {"smiles": "CCOC(=O)Nc1ccc2c(c1)N(C(=O)CN(C)C)c1ccccc1CC2", "values": [
      {"measurement": "Potency", "setting": "[2]", "value": "inactive"}
    ]},
    {"smiles": "O=C(OCCO)c1ccccc1O", "values": [
      {"measurement": "Potency", "setting": "[2]", "value": "inactive"}
    ]},
    {"smiles": "CCOc1ccc(C[C@H]2NC(=O)CCSSC[C@@H](C(=O)N3CCC[C@H]3C(=O)N[C@@H](CCCN)C(=O)NCC(N)=O)NC(=O)[C@H](CC(N)=O)NC(=O)[C@H]([C@@H](C)O)NC(=O)[C@H]([C@@H](C)CC)NC2=O)cc1", "note": "([Mpa][dY](Et)ITNCP[Orn]G-NH2; disulfide 1-6)", "values": [
      {"measurement": "Potency", "setting": "[2]", "value": "inactive"}
    ]},
    {"smiles": "CC(=O)[C@@]1(O)CC[C@H]2[C@@H]3C=C(Cl)C4=CC(=O)CC[C@]4(C)[C@H]3CC[C@@]21C", "values": [
      {"measurement": "Potency", "setting": "[2]", "value": "inactive"}
    ]},
    {"smiles": "C=CCNC1=C2C[C@@H](C)C[C@H](OC)[C@H](O)[C@@H](C)/C=C(\\C)[C@H](OC(N)=O)[C@@H](OC)/C=C\\C=C(/C)C(=O)NC(=CC1=O)C2=O", "values": [
      {"measurement": "Potency", "setting": "[2]", "value": "inactive"},
      {"measurement": "Potency", "setting": "[10]", "value": "16.1 µM (active)"},
      {"measurement": "Potency", "setting": "[11]", "value": "0.0721 µM (active)"},
      {"measurement": "outcome", "setting": "[12]", "value": "inactive"}
    ]},
    {"smiles": "O=C(O)c1cccc(/C=C2/C[C@@H]3[C@@H](/C=C/[C@@H](O)C4CCCCC4)[C@H](O)C[C@@H]3O2)c1", "values": [
      {"measurement": "Potency", "setting": "[2]", "value": "inactive"}
    ]},
    {"smiles": "COc1ccc(C(=O)Nc2ccccc2CCC2CCCCN2C)cc1", "note": "(stereo not given)", "values": [
      {"measurement": "Potency", "setting": "[2]", "value": "inactive"}
    ]},
    {"smiles": "CN=C(NC)NCc1ccccc1", "values": [
      {"measurement": "Potency", "setting": "[2]", "value": "inactive"}
    ]},
    {"smiles": "COC1C(OC(=O)/C=C/C=C/C=C/C=C/C(=O)O)CCC2(CO2)C1C1(C)OC1CC=C(C)C", "note": "(stereo not given)", "values": [
      {"measurement": "Potency", "setting": "[2]", "value": "inactive"},
      {"measurement": "Potency", "setting": "[10]", "value": "inactive"}
    ]}
  ]
}
